Experimental findings from PubChem BioAssay (NCI) are described below.

Test systems include DU-145 prostate; K-562 leukemia; MALME-3M melanoma; MDA-MB-231 breast; RXF 393 renal; SF-268 CNS; SF-295 CNS; SF-539 CNS; UACC-257 melanoma; M14 melanoma.
What all share (assay): NCI-60 one-dose screen, 48 h (100 = growth as untreated, 0 = no growth, -100 = all killed)
Common to all, as to settings: 10 µM unless noted

Compounds without any hit were thinned out: in the full panel of roughly 83,000, 20% have a hit.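 The test compound was applied at a single concentration to cells in 96-well plates for 48 hours, and percent growth was recorded.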 Values without a mark were called inactive. Activity calls are given as the source filed them. Rule for the calls: active = growth percent below 10; inactive = the rest.

Take `COC(=O)c1cc(-c2ccc(S(C)(=O)=O)cc2)[nH]c1N/N=C/c1c(Cl)cccc1Cl`: the growth was 4.36% (active) in the test with DU-145 prostate; -1.67% (active) in the test with K-562 leukemia; 4.13% (active) in the test with MALME-3M melanoma; 50.9% in the test with MDA-MB-231 breast; -2.32% (active) in the test with RXF 393 renal; 37.1% in the test with SF-268 CNS. Moreover, the growth is -28.2% (active) in the test with SF-295 CNS, -19.8% (active) in the test on SF-539 CNS, 60.3% in the test with UACC-257 melanoma and -8.67% (active) with M14 melanoma.

For `O=S(=O)(Nc1ccc(Cl)cc1)c1ccc(-c2cnc(C3CC3)o2)cc1`, the growth is 12.6% in the test with DU-145 prostate; 9.33% (active) in the test on K-562 leukemia; 46.3% with MALME-3M melanoma; 26.9% in the test on MDA-MB-231 breast; -10.1% (active) in the test on RXF 393 renal; 43.5% in the test with SF-268 CNS. The growth in the test with SF-295 CNS is 33.6%; in the test on SF-539 CNS, -14.6% (active); with UACC-257 melanoma, 56.1%; in the test with M14 melanoma it was 22%.

Turning to `Cn1cc(-c2csc(-c3ccc(Cl)cc3)n2)c2cccnc21`, the growth with DU-145 prostate was -70.5% [100 µM] (active); in the test with K-562 leukemia it was 3.35% [100 µM] (active); with MALME-3M melanoma, -9.47% [100 µM] (active); in the test with MDA-MB-231 breast it was -46.5% [100 µM] (active); in the test with RXF 393 renal, -7.46% [100 µM] (active); with SF-268 CNS, -33.6% [100 µM] (active). The growth was -20.3% [100 µM] (active) in the test on SF-295 CNS, -63.8% [100 µM] (active) in the test on SF-539 CNS, -35.6% [100 µM] (active) in the test on UACC-257 melanoma and -62.3% [100 µM] (active) in the test with M14 melanoma.

For the compound `COc1ccc(-c2nc3c(c(-c4ccccc4)nn3-c3ccccc3)c(-c3ccc(N4CCN(C)CC4)cc3)c2C#N)cc1`, the growth in the test on DU-145 prostate was 92.9%; with K-562 leukemia it was 8.47% (active); with MALME-3M melanoma, 94.6%; in the test with MDA-MB-231 breast it was 97.9%; in the test with RXF 393 renal, 76%; in the test with SF-268 CNS it was 105%. Also, the growth in the test on SF-295 CNS was 107%; in the test with SF-539 CNS, 95.7%; in the test on UACC-257 melanoma, 95.5%; with M14 melanoma, 104%.

Regarding `CN(C)CCNc1nc2c3cc(Cl)ccc3nn2c2ccccc12`, the growth in the test on DU-145 prostate is 54.3%; in the test on K-562 leukemia, 46.5%; in the test with MALME-3M melanoma it was 42%; in the test with MDA-MB-231 breast, 46.8%; with RXF 393 renal, 4.75% (active); in the test on SF-268 CNS, 45.7%. In addition, the growth is 26.9% with SF-295 CNS, 36.8% with SF-539 CNS, 52.5% in the test with UACC-257 melanoma and 62.1% in the test with M14 melanoma.

`Cn1ccnc1C(=O)C(=O)Nc1ccc(CC(=O)Nc2ccccc2)cc1`: the growth is 104% with DU-145 prostate; 111% with K-562 leukemia; 101% in the test on MALME-3M melanoma; 109% in the test on MDA-MB-231 breast; 102% in the test with RXF 393 renal; 96.7% with SF-268 CNS. The growth in the test on SF-295 CNS is 106%; in the test on SF-539 CNS it was 99.4%; with UACC-257 melanoma it was 110%; in the test on M14 melanoma, 104%.

In the case of `O=C1CNC(c2ccccc2)C(c2ccccc2)N1` (stereo not given), the growth in the test on DU-145 prostate is 102%; with K-562 leukemia it was 120%; with MALME-3M melanoma it was 86.9%; in the test on MDA-MB-231 breast it was 100%; in the test with RXF 393 renal, 98.3%; in the test with SF-268 CNS it was 110%. For the same compound, the growth with SF-295 CNS is 109%; in the test on SF-539 CNS it was 100%; with UACC-257 melanoma it was 102%; with M14 melanoma, 97.4%.

As to `Cc1ccc2c3c(c(=O)[nH]c2c1)C1(C(C#N)=C(N)O3)c2cc(Br)ccc2-c2ccc(Br)cc21`, the growth is -7.81% (active) in the test with DU-145 prostate; 18.8% in the test on K-562 leukemia; -47.9% (active) in the test on MALME-3M melanoma; -33.9% (active) in the test with MDA-MB-231 breast; -63.6% (active) with RXF 393 renal; -26.9% (active) in the test with SF-268 CNS. The growth in the test on SF-295 CNS is -68.7% (active); with SF-539 CNS it was -51% (active); in the test on UACC-257 melanoma it was 71.2%; in the test with M14 melanoma it was 50.6%.

On to `N#Cc1c(N)nnn1Cc1cc(=O)oc2c1ccc1ccccc12`, for which the growth is 105% in the test with DU-145 prostate; 93.6% in the test on K-562 leukemia; 103% in the test on MALME-3M melanoma; 86.7% in the test with MDA-MB-231 breast; 104% with RXF 393 renal; 98% in the test on SF-268 CNS. The growth with SF-295 CNS was 109%; in the test with SF-539 CNS it was 113%; in the test with UACC-257 melanoma it was 97.7%; with M14 melanoma it was 101%.

For the compound `CCCCCOc1ccc(C(=O)/C(Br)=C/C(=O)O)cc1`, the growth is 106% in the test on DU-145 prostate; 60.1% in the test on K-562 leukemia; 130% in the test on MALME-3M melanoma; 109% with MDA-MB-231 breast; 95.2% in the test on RXF 393 renal; 97.5% in the test with SF-268 CNS. Besides, the growth in the test with SF-295 CNS is 112%; in the test on SF-539 CNS, 100%; in the test on UACC-257 melanoma, 106%; with M14 melanoma, 56.8%.

As to `O=C(O)c1ccc(-n2cc(/C=N/Nc3ccc(F)cc3)c(-c3cc4ccccc4oc3=O)n2)cc1`, the growth with DU-145 prostate was 91.2%; in the test with K-562 leukemia it was 11.6%; with MALME-3M melanoma it was 79.8%; with MDA-MB-231 breast it was 83.7%; with RXF 393 renal it was 113%; in the test on SF-268 CNS, 76.8%. Moreover, the growth in the test with SF-295 CNS was 72.1%; in the test with SF-539 CNS, 85.9%; in the test on UACC-257 melanoma, 107%; in the test on M14 melanoma it was 47.3%.

For `CCOC(=O)C(=Cc1cccc(Br)c1)C(=O)OCC`, the growth in the test with DU-145 prostate was 4.57% (active); in the test with K-562 leukemia, 21.3%; in the test on MALME-3M melanoma, 73.1%; in the test with MDA-MB-231 breast, 38.1%; with RXF 393 renal, 40.3%; with SF-268 CNS it was 25.7%. In addition, the growth in the test on SF-295 CNS was 97%; in the test on SF-539 CNS it was 4.36% (active); in the test on UACC-257 melanoma, 35%; in the test with M14 melanoma, 32.9%.

`O=C(CSc1nnc2n1S(=O)(=O)c1ccccc1N2c1ccccc1)Nc1nc2ccc(F)cc2s1`: the growth is 114% with DU-145 prostate; 98.5% in the test with K-562 leukemia; 87.4% in the test on MALME-3M melanoma; 98.9% in the test on MDA-MB-231 breast; 87.1% in the test on RXF 393 renal; 97.2% with SF-268 CNS. The growth in the test with SF-295 CNS is 91.5%; with SF-539 CNS it was 102%; in the test with UACC-257 melanoma, 111%; in the test on M14 melanoma, 96.5%.
